We go through 62 compounds from PubChem BioAssay AID798 (PCMD, 2007).

In all, about 220,000 compounds went through this assay and about 300 (0.14%) were called active.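 How the source made its calls: active means inhibition of at least 40%; inactive means inhibition below 40%.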 Shown is part of a subset that was picked to be rich in actives.

Chain of Coagulation factor XI (Homo sapiens) (P03951 19-387 limits assumed): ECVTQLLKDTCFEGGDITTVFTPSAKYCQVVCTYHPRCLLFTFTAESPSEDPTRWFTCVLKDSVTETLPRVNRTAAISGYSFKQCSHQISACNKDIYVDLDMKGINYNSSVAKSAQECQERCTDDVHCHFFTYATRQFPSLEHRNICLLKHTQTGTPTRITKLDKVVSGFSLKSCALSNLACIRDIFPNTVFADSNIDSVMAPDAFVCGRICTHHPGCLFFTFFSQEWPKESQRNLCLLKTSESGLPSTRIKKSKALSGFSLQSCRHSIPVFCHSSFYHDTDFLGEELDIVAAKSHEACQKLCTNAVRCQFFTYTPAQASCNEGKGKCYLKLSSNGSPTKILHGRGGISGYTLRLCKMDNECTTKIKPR
Chain of Coagulation factor XI (Homo sapiens) (P03951 388-625 limits assumed): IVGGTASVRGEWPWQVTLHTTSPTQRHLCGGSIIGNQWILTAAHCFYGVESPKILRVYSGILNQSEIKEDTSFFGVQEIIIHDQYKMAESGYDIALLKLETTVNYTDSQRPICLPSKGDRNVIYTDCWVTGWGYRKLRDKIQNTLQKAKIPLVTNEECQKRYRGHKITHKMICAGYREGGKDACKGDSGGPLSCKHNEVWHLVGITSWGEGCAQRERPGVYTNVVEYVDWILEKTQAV

This experiment concerns the target Coagulation factor XI (Homo sapiens) (UniProt P03951). The experiment can be described thus: human FXIa protease inhibitors, primary screen, biochemical, 1536-well (AID 798).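 Further: fluorescence of freed AMC excited at 355 nm; 0% = enzyme without compound and 100% = no enzyme blank.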 Conditions: purified FXIa, Boc-Glu-Ala-Arg-AMC fluorogenic substrate; at 5 µM; stronger effect = higher value.
Usually inhibition stands for the drop in the measured response relative to a control, in per cent. Consider `O=C(C1CCN(C2CCN(Cc3cccc4c3OCO4)CC2)CC1)N1CCOCC1`, for which the inhibition was -4.01% (inactive).
On to `CC(NC(=S)Nc1ccccc1)C1COc2ccccc2O1` (configuration not stated), for which the inhibition was 3.5% (inactive).
Take `CCOC(=O)c1ccccc1NC(=S)N1CCC(C(N)=O)CC1`: the inhibition is -1.65% (inactive).
For the compound `Cn1cnc(S(=O)(=O)Nc2ccc3c(c2)OCCO3)c1`, the inhibition is 3.26% (inactive).
The same measure for `CCOC(=O)c1nn(-c2ccccc2F)c2nc(Nc3ccccc3)cc(=O)n12`: -3.73% (inactive).
For `Cc1cccc(NC(=O)c2ccc3ccccc3n2)n1`, the inhibition was 0.23% (inactive).
The same measure for `O=C(N/N=C/c1cc2c(cc1Br)OCO2)C1COc2ccccc2O1` (configuration not stated): -10.7% (inactive); for `COc1ccc(/C=N/n2c(C)cc(C)cc2=O)cc1`: 44.1% (active).
Regarding `COc1ccc(CN(C(=O)c2cccs2)c2nccs2)cc1OC`, the inhibition is 0.51% (inactive).
For the compound `Cc1ccc(OC(=O)CCC(=O)Nc2ccc(Br)cc2)cc1`, the inhibition is -1.21% (inactive).
For `CN1CCCN(C(=O)C2CCCCC2)CC1`, the inhibition is -3.43% (inactive).
`Cc1cccc(NC(=O)c2cc(N3C(=O)CCC3=O)ccc2Cl)n1`: the inhibition is 45.3% (active).
The same measure for `CC12CN3CCN(CC(C3)/C1=N\NC(=O)c1ccccc1N)C2`: -0.67% (inactive); for `CCC(C(=O)Nc1ccc2c(c1)OCCO2)c1ccccc1` (configuration not stated): -1.53% (inactive).
The value for `CCCCCC(=O)Nc1ccc(S(=O)(=O)Nc2ccc(Cl)nn2)cc1` was -12.1% (inactive).
Consider `COc1ccc(SC[C@H](Cc2ccccc2)N2CCN(CCc3ccccc3)CCC2=O)cc1`, for which the inhibition was 0.67% (inactive).
On to `COc1ccc(C(=O)N/N=c2\oc3ccccc3cc2C(N)=O)cc1`, for which the inhibition is 8.97% (inactive).
For the compound `O=C(CCS(=O)(=O)Cc1ccccc1)Nc1ccc2c(c1)OCCO2`, the inhibition was -6.9% (inactive).
In the case of `Cc1ccc(NCc2n[nH]c(=S)n2-c2ccccc2)cc1Cl`, the inhibition is 0.9% (inactive).
Take `CN(c1ccccn1)c1ncnc2[nH]ncc12`: the inhibition is -2.65% (inactive).
As for `O=C(NC(=O)c1cc(OCC(F)(F)F)ccc1OCC(F)(F)F)Nc1ccccc1`, the inhibition was 10.4% (inactive).
The value for `CCOc1cc(CO)ccc1OCC(=O)N1CCCCC1` was 40.9% (active); that for `Cc1ccc(NC(=O)NC(=O)CSc2nnc(-c3ccc(OC(F)F)cc3)n2N)c(C)c1` was 3.67% (inactive); that for `O=C(O)c1ccccc1OCc1ccccc1Cl` was 1.64% (inactive).
As to `COCCNC(=O)C(c1ccc(O)cc1)N(C(=O)CCC(=O)Nc1nccs1)c1ccc(C)cc1` (configuration not stated), the inhibition was 1.25% (inactive).
On to `CCOc1ccc(Br)cc1S(=O)(=O)N1CCC(C(=O)O)CC1`, for which the inhibition was -8.82% (inactive).
The value for `COc1ccccc1-c1nnc(NC(=O)c2ccc3ncsc3c2)o1` was 10.2% (inactive); that for `Cc1cccc2cc(CN(C(=O)c3cccs3)c3ccccc3)c(=O)[nH]c12` was -1.12% (inactive).
The same measure for `Cc1cccc2c1N(CCOc1ccccc1)C(=O)C2=O`: 1.94% (inactive); for `NC(=O)C1CCN(C(=O)COc2cccc3cccnc23)CC1`: 0.03% (inactive).
In the case of `O=C(NCc1ccc(F)cc1)C1CCC(CNc2c(N3CCOCC3)c(=O)c2=O)CC1` (configuration not stated), the inhibition is 1.9% (inactive).
On to `Cc1cccc(N2CCN(Cc3nc(C4CC4)no3)CC2)n1`, for which the inhibition is -4.4% (inactive).
For `C/C(Cc1ccccc1)=N\NC(=O)CNC(=O)c1ccc2c(c1)OCCO2`, the inhibition was -2.1% (inactive).
Consider `Cc1nnc(NCCO)c2ccccc12`, for which the inhibition is 6.13% (inactive).
Consider `Cc1ccc(Sc2ccncc2S(N)(=O)=O)cc1`, for which the inhibition was 5.95% (inactive).
On to `COc1ccc(OC)c(Cc2nnc(CCC(=O)NC3CCCC3)o2)c1`, for which the inhibition is 4.91% (inactive).
For `COC(=O)Cc1[nH]n(-c2nc3ccccc3s2)c(=O)c1C(C)=Nc1ccc(OC)cc1`, the inhibition was 2.75% (inactive).
Consider `Cc1ccccc1C(=O)Nc1ccc(N2CCCCCC2)cc1`, for which the inhibition is -3.76% (inactive).
`CC(C)(C)CC(C)(C)NCC(O)COCCOc1ccc(Br)cc1` (configuration not stated): the inhibition is 1.54% (inactive).
On to `C=CCNC(=O)c1ccc2c3n(nc2c1)-c1ccc(C)cc1CO3`, for which the inhibition was 0.43% (inactive).
As to `O=C(NCc1cccnc1)Nc1cccc(NC(=O)NCc2cccnc2)c1F`, the inhibition was -0.25% (inactive).
Take `O=c1[nH]c(CN2CCOCC2)nc2scc(-c3ccccc3)c12`: the inhibition was -11.5% (inactive).
Turning to `O=C(Cc1ccccc1)Nc1c(C(=O)N2CCCCCC2)cnn1-c1ccccc1`, the inhibition was -2.02% (inactive).
Consider `CN(C)/N=C/c1cc(Cl)cc([N+](=O)[O-])c1O`, for which the inhibition was 2.99% (inactive).
With `FC(F)(F)c1cccc(-c2nc(COc3ccc(Cl)cc3Cl)no2)c1`, the inhibition was 2.41% (inactive).
The value for `COc1cccc(N2C(=O)CC(N3CCc4ccccc4C3)C2=O)c1` (configuration not stated) was -2.99% (inactive).
For `CCOc1ccc(S(=O)(=O)Nc2nccs2)cc1`, the inhibition is 0.82% (inactive).
The same measure for `Cc1ccc(C(=O)Cn2cc([N+](=O)[O-])nc2C)cc1`: 2.54% (inactive); for `O=C(Cn1cc(C(F)(F)F)ccc1=O)N/N=C/c1ccc(Cl)cc1Cl`: 6.17% (inactive).
In the case of `COc1ccc(C(=O)NNC(=O)c2cc(C)[nH]n2)cc1`, the inhibition was 1.62% (inactive).
As for `CCCCOc1ccc(C(=O)N/C(=C/C=C/c2ccccc2)C(=O)N2CCOCC2)cc1`, the inhibition is 5.26% (inactive).
Take `CCOC(=O)C1=C(C)N=C2c3ccccc3C(=O)C2C1c1ccc(Br)cc1` (configuration not stated): the inhibition is 5.54% (inactive).
Turning to `C[C@H](NC(=O)c1nc[nH]c1C(=O)N[C@@H](C)C(=O)OC(C)(C)C)C(=O)OC(C)(C)C`, the inhibition was 1.92% (inactive).
Consider `CC(C)(C)NC(=O)CSC(=Nc1ccccc1F)NC#N`, for which the inhibition was 7.8% (inactive).
The same measure for `Cc1ccc(NN=C2C(=O)OC(C)(C)OC2=O)c(C)c1`: -3.38% (inactive); for `CCOc1cc2c(Cl)ncnc2c(OCC)c1OCC`: -5.65% (inactive).
On to `C=CC(COCc1ccccc1)N(Cc1ccccc1)S(=O)(=O)c1ccccc1Br` (configuration not stated), for which the inhibition was -5.35% (inactive).
With `COc1ccc(OC)c(C(=O)c2ccc(C(=O)N3CCN(Cc4csc(C)n4)CC3)cc2)c1`, the inhibition is 1.41% (inactive).
The same measure for `O=C(Nc1cccc(O)c1)c1ccc(C(=O)c2ccccc2)o1`: 4.5% (inactive); for `COc1ccc(CN2C(=O)CC(Cc3ccc(C)cc3)C2=O)cc1OC` (configuration not stated): 16.3% (inactive); for `C/C(Cc1ccccc1)=N\NC(=O)CNC(=O)c1ccccc1Cl`: 56.6% (active).
Regarding `CCOc1ccc(/C=C2\SC(=S)N(NC(=O)c3ccncc3)C2=O)cc1OC`, the inhibition is 6.9% (inactive).
